From PubChem BioAssay
This is a sample that favours compounds with a hit; in the whole collection about 1.7% have one here.
IDH1 R132H inh – qHTS for Inhibitors of mutant isocitrate dehydrogenase 1 (IDH1): qHTS | Isocitrate dehydrogenase [NADP] cytoplasmic (Homo sapiens), O75874 | IDH1-R132H enzyme, NADPH consumption, diaphorase/resazurin fluorescence | Potency, µM (series often up to 76.6 µM), for the others: top-dose activity change, negative = inhibition, usual class: inhibitors | 0.093% of 390,000 active | AID 602179, 2012; note: potency is the fitted concentration of half-maximal effect; % is set by controls: 0 for no effect and ±100 for the full control effect; nearly all actives have a fitted effect of over 65% in size
Target sequence (O75874 whole entry R132H, stated change not applied): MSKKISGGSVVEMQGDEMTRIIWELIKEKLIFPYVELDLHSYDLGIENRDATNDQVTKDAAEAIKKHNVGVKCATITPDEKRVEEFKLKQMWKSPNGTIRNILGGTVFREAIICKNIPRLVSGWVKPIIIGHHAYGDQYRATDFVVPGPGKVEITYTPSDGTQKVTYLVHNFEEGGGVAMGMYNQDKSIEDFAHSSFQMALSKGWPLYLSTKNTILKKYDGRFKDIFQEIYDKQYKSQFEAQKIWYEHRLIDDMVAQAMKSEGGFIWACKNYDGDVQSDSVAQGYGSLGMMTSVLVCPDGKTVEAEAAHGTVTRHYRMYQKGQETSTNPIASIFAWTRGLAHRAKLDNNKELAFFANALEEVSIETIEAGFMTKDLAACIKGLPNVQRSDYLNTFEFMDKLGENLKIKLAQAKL
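IDH1-R132H (0.5 ug/mL dispensed) in pH 7.5 Tris buffer was preincubated 30 min with compound, then given a substrate mix of 0.016 mM NADPH and 2 mM alpha-KG for 80 min at room temperature; remaining NADPH was read by diaphorase/resazurin fluorescence.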
GLP1R ag – qHTS of GLP-1 Receptor Agonists; HEK293 GLP-1R CRE-luciferase, luminescence, 4-6 h; cells express a hypersensitive GLP-1R form; Potency, µM (top dose mostly 45.6 µM), without a hit: top-dose activation, most hits filed as activators; 0.007% of 380,000 active; note: potency is the fitted concentration of half-maximal effect; % of control where 0% means no effect
GLP1R inv ag – qHTS of GLP-1 Receptor Inverse Agonists (Inhibition Mode) | Glucagon-like peptide 1 receptor (Homo sapiens), P43220 | HEK293 GLP-1R CRE-luciferase, luminescence, 24 h; GLP-1R form is constitutively active | Potency, µM (titrated, usually from 38.3 µM), for inactives: at the highest dose activity change, negative = inhibition, hits mostly inhibitors | 1.6% of 410,000 active; note: potency is the fitted concentration of half-maximal effect; % is set by controls: 0 for no effect and ±100 for the full control effect; nearly all actives have a fitted effect of over 55% in size
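qHTS in 1536-well format: reporter HEK293 cells expressing constitutive GLP-1R activity in DMEM + 10% Nu serum, 24 hr with compounds at 37 deg C, luminescence read after 12 min with detection reagent.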
PTHR1 agonist – qHTS for PTHR1 Agonists: Primary Screen; Parathyroid hormone/parathyroid hormone-related peptide receptor (Homo sapiens), Q03431; HEK293 GP2 PTHR1 cells, GloSensor cAMP luminescence, 1 h; Potency, µM (doses to about 115 µM), for the others: at the top dose activation, hits mostly activators; 0.075% of 410,000 active; note: potency is the fitted concentration of half-maximal effect; nearly all actives have a fitted effect of over 55% in size
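HEK-293-derived GP2 cells expressing PTHR1 and a GloSensor cAMP reporter, 3,000/well, plated overnight, given luciferin plus IBMX (each 0.5 mM as added) for 1 h at 37 °C, then compound for 1 h at 37 °C. Luminescence was read after 15 min at room temperature.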
LDHA block – qHTS assay for inhibitors of human lactate dehydrogenase. purified LDHA, NADH/diaphorase-resazurin fluorescence; hits give low values. 0.15% of 480,000 active. L-lactate dehydrogenase A chain (Homo sapiens), P00338. activity change, % (values are at about 110 or 230 µM). AID 1347041, 2019; in the data active = activity change below about -30%; inconclusive = mostly about -25% to -30%;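 note: plate controls were DMSO wells for no effect and wells without enzyme for full effect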
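Enzyme activity of human lactate dehydrogenase 5 (2 nM; 0.06 mM NADH, 0.2 mM pyruvate, 5 min, RT) is measured via a resazurin/diaphorase fluorescence readout of residual NADH.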
HEK293 tox – qHTS of GLP-1 Receptor Inverse Agonists: Cytotox Screen. HEK293 cAMP-luciferase reporter cells, luminescence, 24 h. Potency, µM (doses to about 38.3 µM), inactives show at the highest dose activity change, negative = inhibition, usual class: inhibitors. 0.13% of 410,000 active. AID 624418, 2012;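 note: loss of luciferase light is scored as toxicity; potency is the fitted concentration of half-maximal effect; % is set by controls: 0 for no effect and ±100 for the full control effect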
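Compound-treated cells are incubated 24 hr at 37 deg C under 5% CO2 after a 12 hour attachment period, then luciferase detection reagent is added and luminescence is measured following 12 min at room temperature; lowered signal indicates toxicity.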
The depositor's hits bear a star; i = inactive; ? = inconclusive; . = no result given; [ ] = another dose, or the depositor's remark. Unless noted, calls come from the whole dose curve; as a rule, active = well fitted curve in the direction sought with a large enough effect; inconclusive = small, poorly fitted or top-dose-only effect, or another doubt; inactive = no such curve, though single readings can be large; an effect the other way counts as inactive or inconclusive.

SMILES	IDH1 R132H inh	GLP1R ag	GLP1R inv ag	PTHR1 agonist	LDHA block	HEK293 tox
Cc1ccc(Oc2c(C=O)c3ccccc3n2C)cc1	0.0%	-3.9%	5.01µM*	-4.6%[57.5 µM]	-0.9	-16.1%
CN(CCCC(=O)OC(C)(C)C)C(=O)c1ccccc1Cl	.	.	.	.	-2.5	.
S=C(NC(=NC=C(Cl)Cl)c1ccc(Cl)cc1)Nc1ccc(Cl)cc1	.	.	.	.	-1.1	.
COC(=O)C1=C(C)N(c2ccc(Cl)c(Cl)c2)C(=O)C1	5.6%	-4.6%	12.6µM*	-7.1%[57.5 µM]	-2.3	-11.4%
CCN1CCN(S(=O)(=O)c2ccc(Cl)c(C(=O)Nc3ccccc3N3CCCCC3)c2)CC1	5.7%	15.6%	10µM*	i	6.5	-28.0%
Cc1ccccc1NC(=O)N1CCC(C(=O)c2ccc(F)cc2)CC1	3.7%	1.0%	?	-29.2%	-2.1	0.4%
COc1ccc(-c2nn3c(C4CCCCC4)nnc3s2)cc1OC	-4.3%	2.51µM*	0.0%	28.1%	-0.8	-7.4%
COc1ccc(/C=C2\CN(Cc3ccccc3)C/C(=C\c3ccc(OC)c(O)c3)C2=O)cc1O	-0.4%	-9.4%	8.91µM*	-92.4%	0.6	?
Cc1ccc(C(=O)NCC(c2ccco2)N2CCc3ccccc3C2)cc1 (stereo unspecified)	0.8%	0.8%	?	-12.7%	0.5	11.4%
Cc1ccc(CN2CCSc3ccc(C(=O)NCC4CCCO4)cc32)cc1 (stereo unspecified)	-7.0%	1.7%	?	i	5.0	0.0%
Cc1cc(Nc2ccc(Cl)cc2)n(-c2ccccc2)n1	1.1%	1.3%	2.82µM*	-23.2%[57.5 µM]	-5.5	-4.2%
CN(CC(=O)Nc1ccc(OC(F)(F)F)cc1)C(=O)Cc1c(Cl)cccc1Cl	2.9%	9.1%	?	-8.5%	-4.9	0.0%
CCC(/C=C1\Sc2ccc(OC)cc2N1CC)=C\c1sc2ccc(OC)cc2[n+]1CCCS(=O)(=O)[O-]	-19.3%	-6.4%	-29.2%	-22.5%	3.4	-31.3%
Cc1[nH]c2ccccc2c1/C=N/NC(=S)NC(C)C	13.3%	15.1%	?	-12.3%	-0.5	?
Cc1ccc(N2C(=O)C(CN3CCCC3)C2c2ccccc2)cc1 (stereo unspecified)	-2.4%	6.0%	10µM*	-6.5%	-2.8	-7.1%
CN(CCOc1ccc(Cl)cc1)CC(=O)Nc1ccc(OC(F)F)cc1	0.0%	-3.1%	?	i	0.6	-3.9%
C[C@@H]1CN([C@H](C)CO)C(=O)c2cc(NC(=O)Nc3ccc(C(F)(F)F)cc3)ccc2O[C@H]1CN(C)S(=O)(=O)c1ccc(Cl)cc1	-13.1%	-2.6%	3.16µM*	-16.6%	-3.7	-28.0%
CCCCNS(=O)(=O)c1ccc(NC(=O)C(Sc2ccccc2)c2ccccc2)cc1 (stereo unspecified)	1.0%	-5.0%	4.47µM*	-5.1%	0.8	-11.8%
CC1CCN(c2nc3ccc(C(=O)NC(C)C)cc3s2)CC1	-14.0%	.	5.01µM*	-78.8%	1.0	6.0%
CC(Oc1ccccc1)C(=O)Nc1nc(-c2ccccn2)cs1 (stereo unspecified)	-7.4%	11.3%	?	-12.5%	-0.7	?
CC(C)Cn1c(-c2cccs2)nc2nc3ccccc3nc21	25.3%	7.7%	3.98µM*	-22.2%[57.5 µM]	-4.6	147.5%
Clc1ccc(Cn2c(-c3cccnc3Cl)nc3ccccc32)c(Cl)c1	2.8%	5.3%	10µM*	?	-2.4	-12.7%
O=c1[nH][nH]c2c1[C@@H](c1ccc(F)cc1)O[C@H](C1CCCCC1)C2	.	0.2%	?	-4.5%	-6.9	2.6%
CC(C)(C)Cc1c(-c2ccccc2)nc2ccc(Cl)cn12	0.5%	-5.9%	12.6µM*	-27.9%	2.0	?
Cc1cc(-c2ccccc2)nc(Oc2cccc(C(F)(F)F)c2)c1S(C)(=O)=O	2.3%	7.2%	10µM*	i	0.3	7.1%
SMILES	IDH1 R132H inh	GLP1R ag	GLP1R inv ag	PTHR1 agonist	LDHA block	HEK293 tox
COc1ccc(C2C3=C(CC(C)(C)CC3=O)Nc3nc(-c4cccc(O)c4)nn32)cc1 (stereo unspecified)	.	.	.	.	1.9	.
COc1ccc(Cl)cc1NC(=O)CN(C(=O)c1ccco1)C1CCCCC1	20.9%	-3.4%	10µM*	-4.9%[57.5 µM]	4.7	3.7%
CCCC1=Nc2cc(C(=O)NCCCOC(C)C)ccc2Sc2ccccc21	-11.3%	5.2%	2.7%	-29.0%	2.9	-23.1%
Cc1ccc(-c2cc(C(=O)N3CCN(CC(=O)NC4CC4)CC3)c3ccccc3n2)o1	.	.	.	.	-0.5	.
CC(Sc1nc(CN2CCOCC2)nc2ccccc12)C(=O)NC1CC1 (stereo unspecified)	.	.	.	.	-2.3	.
COc1cccc(CNC(C)(C)CO)c1OCc1ccc(Cl)cc1	-1.1%	5.9%	11.2µM*	i	-2.5	-3.7%
O=C(Nc1nc(-c2cccs2)cs1)c1cccc(S(=O)(=O)N2CCCCCC2)c1	-0.9%	-3.8%	5.62µM*	-28.8%	-4.5	2.0%
Cc1ccc(C)c(C(=O)Nc2ccc3oc(C)nc3c2)c1	.	.	.	.	6.2	.
CCOC(=O)CN1C(=O)c2ccccc2C1=O	-4.8%	11.3%	-7.1%	i	-15.4	0.4%
COCCCNC(=S)N1CCN(C(c2ccccc2)c2ccccc2)CC1	5.8%	3.8%	10µM*	-41.6%	0.1	12.9%
COc1ccc(CNc2nc3c(c(=O)[nH]c(=O)n3C)n2Cc2cccc(C)c2)cc1	.	.	.	.	0.0	.
CN(C)c1ccc(NC(=O)Cn2c(SCc3ccc(F)cc3)nc3cccnc32)cc1	-1.8%	.	-10.9%	50.1µM*	-0.1	-1.9%
CCNC(=S)N(CCc1c(C)[nH]c2ccc(Cl)cc12)Cc1ccco1	0.0%	1.7%	?	-92.8%	-1.7	?
CN(c1ccc(F)cc1)S(=O)(=O)c1ccc2[nH]cc(C(=O)O)c(=O)c2c1	-2.7%	-14.4%	-0.6%	i	-30.1*	-7.1%
CCCCCCc1cc2cc(S(=O)(=O)c3ccc(Cl)cc3)c(=O)oc2cc1O	-3.4%	-3.0%	?	-43.2%	-12.7	272.7%
COc1cc(NC(=O)C(=O)NC(C)CCc2ccccc2)ccc1N1CCCCS1(=O)=O (stereo unspecified)	.	.	.	.	0.9	.
CC1(c2ccccc2)NC(=O)N(CC(=O)Nc2ccc3c(c2)CCC3)C1=O (stereo unspecified)	12.1%	2.8%	10µM*	i	-5.9	-13.2%
O=C1/C(=C\c2cccc(Cl)c2)Cc2ccccc21	.	.	.	.	8.5	.
CC(=O)NNC(=S)Nc1ccccc1F	.	.	.	.	3.2	.
COC(=O)/C=C/c1ccccc1S(=O)(=O)N(Cc1ccccc1)Cc1ccco1	-1.0%	5.4%	2.24µM*	-16.7%	-3.0	-29.5%
Cc1oc2cc(OCC(=O)Nc3ccc4c(c3)OCCO4)ccc2c(=O)c1-c1ccc(Cl)cc1	.	.	.	.	2.7	.
